PubChem BioAssay
Active and inactive are the calls of the source.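 How the source made its calls: active means inhibition at or above 50% at 10 µM; inactive means inhibition below 50%.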

assay: blockers of RIG-like receptor reporter activation – cell-based, Sendai virus stimulus, luciferase, 10K MLSCN set, TLR/RLR signaling modifier project, primary screen (AID 602276); conditions: HEK293 RL24 IRF3 luciferase reporter, at 10 µM, stronger effect = higher value;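 further: firefly luciferase from ISG56 promoter only with Renilla not read in this screen; 0% = Sendai virus plus DMSO and 100% = medium plus DMSO without virus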

inhibition, inactive:
CCOC(=O)N1CCN(C(=O)c2cccn3c(=O)c4sccc4nc23)CC1 -8.79%
O=C(c1cc2ccccc2oc1=O)N1CCN(c2ccc(N3CCOCC3)nn2)CC1 -9.88%
CCc1cccc(NC(=O)CCc2nc(-c3cccs3)no2)c1 -5.35%
O=C(C1CC1)N1CCc2cc(Br)cc(S(=O)(=O)N3CCOCC3)c21 15.4%
CCOCCCNC(=O)C1CCCN(S(=O)(=O)CC)C1 (stereo unspecified) 15.1%
C/C(N)=C(/C#N)C(=O)COC(=O)CCSc1ccccc1 13.7%
CCCOc1ccc(N2CC(C(=O)Nc3ccc4c(c3)OCO4)CC2=O)cc1 (stereo unspecified) 3.94%
CCC(C)Nc1nc2c(c(=O)n(C)c(=O)n2C)n1Cc1ccc(F)cc1 (stereo unspecified) 15.9%
COc1ccc2cc(C(c3nnnn3C3CCCCC3)N3CCCCCC3)c3nnnn3c2c1 (stereo unspecified) 7.67%
O=C(Nc1cccnc1)Nc1ccccn1 -5.87%
O=C(NC1CCCCC1)c1cc2nc(-c3ccco3)cc(C(F)(F)F)n2n1 10.5%
O=C(CCN1C(=O)COc2ccccc21)NCCN1CCN(c2cccc(Cl)c2)CC1 7.8%
CCCc1cc(=O)[nH]c(SCc2ccccc2)n1 9.4%
CC(CCc1ccco1)NC(=O)Cn1ncc2c1-c1ccccc1OC2 (stereo unspecified) -1.38%
CCCNC(=O)c1ccccc1NC(=O)CN(c1ccccc1OCC)S(C)(=O)=O -1.76%
CCS(=O)(=O)N1CCC(C(=O)NC2CCCCCCC2)CC1 -13%
